Screening results (PubChem BioAssay)
Shown are actives, neighbours in structure and some others; about 28% of the full set was active somewhere.
CYP2C19 inhib = inhibitors of human CYP2C19; P33261; CYP2C19 Supersomes, luciferin-H EGE luminescence, 30 min; inhibition, % at 5 µM; 96,000 compounds, 21% hits;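 active = CYP2C19 inhibition above a set limit at 5 µM in the primary screen, cut at about 50% in these data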
PLK1 inh = inhibitors of human PLK1 kinase. P53350. recombinant PLK1 kinase, TR-FRET peptide phosphorylation. 97,000 compounds, 0.53% hits. inhibition, % at 10 µM;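 active = inhibition of 50% or more in the single-concentration screen; inactive = inhibition below 50%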
Target sequence (P53350 whole entry, looked up): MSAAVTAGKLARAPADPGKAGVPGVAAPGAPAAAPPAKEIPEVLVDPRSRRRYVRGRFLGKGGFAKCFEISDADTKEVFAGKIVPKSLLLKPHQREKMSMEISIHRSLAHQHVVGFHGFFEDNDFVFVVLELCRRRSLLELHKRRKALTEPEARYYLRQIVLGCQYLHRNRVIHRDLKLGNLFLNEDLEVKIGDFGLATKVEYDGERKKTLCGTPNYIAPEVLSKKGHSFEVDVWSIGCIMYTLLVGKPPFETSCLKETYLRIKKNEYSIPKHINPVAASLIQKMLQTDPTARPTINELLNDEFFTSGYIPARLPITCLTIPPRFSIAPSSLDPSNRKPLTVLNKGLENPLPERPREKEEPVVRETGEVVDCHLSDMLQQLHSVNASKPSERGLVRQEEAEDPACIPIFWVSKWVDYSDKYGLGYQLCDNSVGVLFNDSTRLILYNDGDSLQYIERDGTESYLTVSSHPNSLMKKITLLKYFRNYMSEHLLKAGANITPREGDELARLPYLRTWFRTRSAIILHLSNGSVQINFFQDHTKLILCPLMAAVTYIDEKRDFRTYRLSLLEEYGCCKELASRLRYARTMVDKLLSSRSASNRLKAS
CYP2C9 activ = activators of human CYP2C9; P11712; recombinant CYP2C9, luciferin-H conversion, luminescence; active compounds read high; factor 1 = untreated enzyme, 0 = blocked; activation factor at 5 µM; 96,000 compounds, 1.4% hits; AID 1024;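 active = activation factor of 2 or more for CYP2C9 at a 5 µM dose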
CYP2C9 inhib = inhibitors of human CYP2C9 | P11712 | CYP2C9 Supersomes, luciferin-H conversion, luminescence | inhibition, % at 5 µM | 96,000 compounds, 20% hits | AID 777;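 active = blocking of liver enzyme CYP2C9 beyond about 50% at 5 µM, limit read from the data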
CYP2C19 act = activators of human cytochrome P450 2C19 | recombinant CYP2C19, luciferin-H EGE luminescence; active compounds read high; 0 = fully inhibited enzyme, 1 = untreated enzyme | activation factor at 5 µM | 96,000 tested, under 10 active;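 active = activation factor of at least 2 at 5 µM in the primary screen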
PLK1 PBD inh = blocks phosphopeptide binding to human Plk1 polo box domain; P53350; Plk1 PBD phosphopeptide binding, fluorescence polarization; inhibition, %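 (tested at about 20 µM)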; 97,000 compounds, 0.13% hits; in the data active = inhibition above about 34%, passing the limit was not always enough
Large screens that a line does not name were inactive.

Cc1nc(-c2coc3c(CN(C)C)c(O)ccc3c2=O)cs1	none
Cc1c(C(=O)OCC(=O)N2CC(C)OC(C)C2)oc2ccc(Br)cc12 (stereo not given)	none
CCc1ccc(NC(=O)CN(c2cccc(C)c2)S(C)(=O)=O)cc1	none
CCN(Cc1ccccc1)S(=O)(=O)c1ccc(C(=O)Nc2nnc(C3CC3)o2)cc1	CYP2C9 inhib 88
CCc1ccccc1NC(=O)CSc1nnc(-c2ccco2)n1N	CYP2C19 inhib 56
COc1ccc(C(C[N+](=O)[O-])c2c(-c3ccccc3)cc3ccccn23)cc1OC (stereo not given)	none
CCCCSc1nc2c(c(=O)[nH]c(=O)n2C)n1CCc1ccccc1	none (no result: PLK1 inh, PLK1 PBD inh)
O=C(c1ccccc1Cl)N1N=C(c2ccc(Br)cc2)CC1c1nc2ccccc2[nH]1 (stereo not given)	CYP2C19 inhib 50.1, CYP2C9 inhib 67.1
Cc1ccc(NC(=S)N/C(=N/S(=O)(=O)c2ccccc2)c2ccccc2)cc1	CYP2C9 inhib 82
C=CCn1c(SCn2nnc3ccccc3c2=O)nc2scc(-c3cccs3)c2c1=O	CYP2C9 inhib 72.5
CCCC(NC(=O)CNC(=O)C(C)(C)C)C(=O)O (stereo not given)	none
CCCOC(=O)c1ccc(NC(=O)CCC(=O)OCC)cc1	CYP2C19 inhib 64, CYP2C9 inhib 59
COc1cccc(C(=O)CSc2nnc(-c3ccco3)n2CC2CCCO2)c1 (stereo not given)	CYP2C19 inhib 67
COc1ccc(OC)c(C2CC(=O)N3CN(c4ccc(C)c(Cl)c4)CSC3=C2C#N)c1 (stereo not given)	CYP2C19 inhib 54, CYP2C9 inhib 96
CN1C(=O)CCC1(O)c1ccccc1 (stereo not given)	none
Cc1cc(C)c(S(=O)(=O)Nc2cccc3nsnc23)c(C)c1	CYP2C9 inhib 83 (no result: PLK1 inh, PLK1 PBD inh)
CCc1nnc(NC(=O)CSc2nnnn2-c2cccc(C(=O)OC)c2)s1	CYP2C9 inhib 68
CC(=O)C1=C(C)NC(=O)NC1c1ccccc1 (stereo not given)	none
Cn1ncc(Cl)c1C(=O)Nc1ccc(Cl)cn1	none (no result: CYP2C19 inhib, CYP2C9 activ, CYP2C9 inhib, CYP2C19 act)
O=C(CSc1nnnn1C1CCCC1)NCc1ccccc1	none
Cc1cccnc1NC(=O)Cn1nc(C)c([N+](=O)[O-])c1C	none
CCC(=O)N(Cc1cc(=O)[nH]c2ccccc12)C1CCCCC1	none
COC(=O)c1ccc(Sc2nnnn2-c2ccccc2)c([N+](=O)[O-])c1	CYP2C19 inhib 66
CCOc1ccccc1NC(=O)c1cccc(NC(=O)CC(c2ccccc2)c2ccccc2)c1	CYP2C19 inhib 71, CYP2C9 inhib 51
C=CCNC(=O)CC(=O)N/N=C/c1ccc(C(=O)OC)cc1	none
Cc1ccc(Cl)cc1NC(=O)N[C@@H](C)C(=O)O	none
COC(=O)/C(=C\Nc1ccc(OC)cc1)NC(=O)c1ccc(Cl)cc1Cl	none
O=C(Nn1c(-c2ccc(F)cc2)nc2ccccc2c1=O)C1CCCCC1	CYP2C9 inhib 64
COc1cc(C2C(C#N)=C(C)NC3=C2C(=O)CC(C)(C)C3)cc(OC)c1O (stereo not given)	none
CCc1nnc(NC(=O)Cn2nnc(-c3ccccc3F)n2)s1	CYP2C9 inhib 66 (no result: PLK1 inh, PLK1 PBD inh)
Cc1ccc2cc(C(c3nnnn3C3CCCC3)N(Cc3ccco3)Cc3cccs3)c(=O)[nH]c2c1 (stereo not given)	none
CC(C)C(NC(=O)c1cccs1)C(=O)NC1=NCCS1 (stereo not given)	CYP2C19 inhib 54
CCOC(=O)CSc1nc(C)c(C(C)=O)cc1C#N	none
COc1ccc(Nc2oc(COc3ccc(OC)cc3)nc2C#N)cc1	none (no result: CYP2C19 inhib, CYP2C9 activ, CYP2C9 inhib, CYP2C19 act)
CC1(C)CC(=O)C=C(NCCN2CCN(C(=O)Nc3ccc(Cl)c(Cl)c3)CC2)C1	CYP2C19 inhib 66
COC(=O)CSC1=NS(=O)(=O)c2ccccc21	none
Nc1cccnc1Sc1cc(Cl)c(Cl)cc1Cl	none
COc1ccc(C2Oc3ccccc3N2C(C)=O)cc1 (stereo not given)	CYP2C19 inhib 64, CYP2C9 inhib 69
O=C(CN1C(=O)C2(OCCCO2)c2ccccc21)NCCc1ccccc1	CYP2C19 inhib 86.2 (no result: PLK1 inh, PLK1 PBD inh)
N#CC1=C(N)OC2=C(C(=O)CCC2)C12CCN(C(=O)OCc1ccccc1)CC2	CYP2C19 inhib 99, CYP2C9 inhib 66 (no result: PLK1 inh, PLK1 PBD inh)
CCN(Cc1ccccc1)C(c1cccc(C#N)c1)c1nnnn1C(C)(C)C (stereo not given)	CYP2C19 inhib 72.4, CYP2C9 inhib 91.0
CCOC(=O)c1cnn(-c2ccc(C)cc2)c1N	none
Cc1noc(C)c1S(=O)(=O)N(CC(=O)Nc1ccc2c(c1)OCO2)c1ccc(C(C)C)cc1	none
COC(=O)c1ccc(NC(=O)Nc2ccc(F)cc2)cc1	CYP2C9 inhib 60 (no result: PLK1 inh, PLK1 PBD inh)
Cc1ccc(S(=O)(=O)N2CCOCC2)cc1C(=O)NC1CCCCC1	none (no result: PLK1 inh, PLK1 PBD inh)
O=C(Cn1c(C(=O)NCc2ccco2)cc2sccc21)c1ccccc1	none
CCC(=O)Nc1ccc(Cl)c(NC(=O)C(C)C)c1	none
COC(=O)c1cc(Br)c(=O)n(CCC2=CCCCC2)c1	CYP2C19 inhib 96, CYP2C9 inhib 85
Cc1ccc(S(=O)(=O)Nc2nc3ccccc3nc2N2CCN(c3ccccc3F)CC2)cc1	CYP2C9 inhib 100
CCCC/C(O)=C1\C(=O)CC(C)(C)CC1=Nc1ccccc1OC	CYP2C19 inhib 93, CYP2C9 inhib 90
O=C(NC1CCCCC1)N(Cc1cc2cc3c(cc2[nH]c1=O)OCCO3)C1CCCCC1	CYP2C9 inhib 75
O=C1CC(N2CCN(c3ccc(S(=O)(=O)N4CCCC4)cc3)CC2)C(=O)N1c1ccc(F)cc1 (stereo not given)	none
CCOc1cccc(C(=O)N(Cc2ccc(F)cc2)C2CCS(=O)(=O)C2)c1 (stereo not given)	CYP2C19 inhib 51
O=C(Nc1cccc(-c2csc(-c3ccccc3)n2)c1)c1cccs1	CYP2C19 inhib 51, CYP2C9 inhib 91
O=C(Nc1ccc2c(c1)CCC2)c1cnn2c1NC(c1ccco1)CC2C(F)(F)F (stereo not given)	none
CCOC(=O)c1ccc(NC(=O)Nc2ccc(F)cc2)cc1	CYP2C9 inhib 66
CCSC(=O)N(CC)CC(=O)Nc1c(CC)cccc1CC	none
Cn1c(N2CCN(C(=O)Nc3ccc(F)cc3)CC2)nc2ccccc21	none (no result: CYP2C19 inhib, CYP2C9 activ, CYP2C9 inhib, CYP2C19 act)
Cc1cc(C)nc(N2CCCC(C(=O)Nc3nc4ccc(S(C)(=O)=O)cc4s3)C2)n1 (stereo not given)	CYP2C19 inhib 87.1, CYP2C9 inhib 83.4
Cc1ccccc1N1CCN(Cc2c(C#N)c3ccccc3n2C)CC1	CYP2C19 inhib 67.1
COc1ccc(C(=O)Nc2ccc3c(c2)nc2n3CCSC2)cc1	none
Cc1ccc(-c2cc(C(=O)NCc3ccccn3)c3ccccc3n2)cc1	none
